# Compound activity: PubChem BioAssay, National Center for Advancing Translational Sciences (NCATS)
# Many of the other results were omitted from the sample, so hits are more common in it than they were.
# ALOX12 inh – ALOX12 (human) lipoxygenase inhibition; purified 12hLO, xylenol orange hydroperoxide absorbance; P18054; Potency, µM (top dose mostly 108 µM), for the others: at the highest dose activity change, negative = inhibition, hits mostly inhibitors; 1.1% of 580,000 active; note: potency is the fitted concentration of half-maximal effect
# Target sequence (P18054 whole entry, looked up): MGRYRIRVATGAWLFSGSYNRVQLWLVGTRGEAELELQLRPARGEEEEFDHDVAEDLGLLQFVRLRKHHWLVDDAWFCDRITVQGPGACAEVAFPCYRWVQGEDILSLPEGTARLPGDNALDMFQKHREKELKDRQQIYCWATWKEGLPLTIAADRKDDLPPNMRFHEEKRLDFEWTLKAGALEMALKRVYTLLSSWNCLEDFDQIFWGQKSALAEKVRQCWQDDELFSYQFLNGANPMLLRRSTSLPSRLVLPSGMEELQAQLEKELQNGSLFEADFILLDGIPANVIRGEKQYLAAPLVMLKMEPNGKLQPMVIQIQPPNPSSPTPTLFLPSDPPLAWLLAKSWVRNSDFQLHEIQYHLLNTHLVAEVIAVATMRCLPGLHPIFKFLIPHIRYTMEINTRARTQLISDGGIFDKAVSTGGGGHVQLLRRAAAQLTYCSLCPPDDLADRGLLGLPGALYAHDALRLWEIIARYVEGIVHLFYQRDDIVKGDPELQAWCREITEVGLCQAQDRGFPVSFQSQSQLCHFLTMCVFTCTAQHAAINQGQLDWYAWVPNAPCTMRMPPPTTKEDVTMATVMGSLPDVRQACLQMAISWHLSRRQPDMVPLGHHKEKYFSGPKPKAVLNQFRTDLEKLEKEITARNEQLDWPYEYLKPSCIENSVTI
#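 Purified human 12hLO at 150 nM in 25 mM Hepes, 0.01% Triton X-100, pH 7.0, preincubated 15 min at room temperature with compound. Reaction started with 40 uM arachidonic acid, 30 min at room temperature. Hydroperoxide measured by Fe-xylenol orange, 573/405 nm absorbance ratio.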
# DT40 TDP1 CPT – DT40-hTDP1 cell growth loss with CPT; chicken DT40 Tdp1-/-;hTDP1 cells + 20 nM CPT, ATP luminescence, 48 h; Potency, µM (top dose mostly 46.2 µM), inactives show at the top dose activity change, negative = growth inhibition, usual class: inhibitors; 12% of 420,000 active; note: potency is the fitted concentration of half-maximal effect; nearly all actives have a fitted effect of over 55% in size
#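 Chicken DT40 Tdp1-/- cells complemented with human TDP1, 400 cells/well, exposed to compounds plus 20 nM camptothecin for at least 48 h at 37 C; viability read as ATP content by CellTiter-Glo luminescence.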
# HT1080 IDH1KD tx – kills HT-1080 cells with IDH1 knockdown. HT-1080 IDH1 knockdown viability, ATP luminescence, 48 h. Potency, µM (top dose mostly 46.1 µM), for the others: at the top dose activity, negative = toxicity, actives largely listed as cytotoxic. 2% of 360,000 active. AID 686971;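 note: potency is the fitted concentration of half-maximal effect; 0% = DMSO wells and -100% = cell-free medium wells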
#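 In this qHTS, HT-1080 cells depleted of IDH1 are exposed for 48 h at 37 °C to compound titrations. Toxicity is scored from CellTiter-Glo luminescence, with DMSO as full viability and medium alone as none.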
# IL-1B inflam inh – inflammasome signaling inhibition, IL-1 beta readout; THP-1 LPS/ATP IL-1B secretion, AlphaLISA, 16 h; active compounds read low; 4.7% of 360,000 active; activity change, % at 57.5 µM; in the data active = activity change below about -50%; inconclusive = mostly about -30% to -49%
#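 THP-1 cells pretreated 1 hr with compounds (up to 57.5 uM final), then stimulated with LPS (250 ng/mL final) plus ATP (1.25 mM final); secreted IL-1B measured by AlphaLISA after 16 hr, decreased signal indicating inhibition.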
# HT1080NT lethal – kills 2HG-producing HT-1080-NT fibrosarcoma cells; HT-1080-NT fibrosarcoma viability, CellTiter-Glo ATP luminescence, 48 h; 1.6% of 360,000 active; Potency, µM (top dose mostly 46.1 µM), inactives show at the highest dose activity, negative = less viability, hits mostly cytotoxic;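 note: NT is the 2HG producing partner of a matched IDH1 knockdown line; potency is the fitted concentration of half-maximal effect; 0% = DMSO-treated cells and -100% = media-only wells without cells; nearly all actives have a fitted effect of over 55% in size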
#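 HT-1080-NT; 750 cells/well; 5% FBS RPMI; 48 h compound, 37 degrees C; CellTiter-Glo luminescence; curve fitting and curve-class assignment.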
# DT40 TDP1 no CPT – qHTS for Inhibitors of human tyrosyl-DNA phosphodiesterase 1 (TDP1): qHTS in cells in absence of CPT; 15% of 420,000 active; Potency, µM (highest dose often 46.2 µM), without a hit: at the highest dose activity change, negative = growth inhibition, usual class: inhibitors; AID 686978, 2013; DT40 Tdp1-/- hTDP1 cells, no CPT, ATP luminescence, 48 h; note: potency is the fitted concentration of half-maximal effect; nearly all actives have a fitted effect of over 55% in size
#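 Luminescent ATP content (CellTiter-Glo) served as the growth readout. Knockout chicken DT40 cells expressing human TDP1 were exposed to compounds without camptothecin for a minimum 48 hr at 37 °C.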
# The depositor's hits bear a star; ? = inconclusive; · = no result given; ! = a repeat was not active; [ ] = dose if it differs, or a comment. Unless noted, calls come from the whole dose curve; as a rule, active = well fitted curve in the direction sought with a large enough effect; inconclusive = small, poorly fitted or top-dose-only effect, or another doubt; inactive = no such curve, though single readings can be large; an effect the other way counts as inactive or inconclusive. Unless noted, % is set by controls: 0 for no effect and ±100 for the full control effect.
SMILES,ALOX12 inh,DT40 TDP1 CPT,HT1080 IDH1KD tx,IL-1B inflam inh,HT1080NT lethal,DT40 TDP1 no CPT
O=C(Cn1c(=O)oc2cc(Cl)ccc21)Nc1cccc(C(F)(F)F)c1,-24.2%,18.4µM*,·,·,·,18.4µM*
COc1ccc(C(=O)NN(C)c2nc(-c3ccccc3)nnc2C(F)(F)F)cc1,-21.4%,?,8.5%,-5.2,13.8%,16.4µM*
COc1ccc(/C=C2/N=C(c3ccc(Cl)cc3Cl)NC2=O)cc1,-18.3%,·,·,·,·,·
NC(Cc1ccccc1)c1csc(Nc2ccc(C(=O)NCCCO)cn2)n1 (configuration not stated),20.1%,?,15.3%,-4.2,-4.5%,?
COc1cc(C#N)ccc1OCc1ccc(OC)c(OC)c1Br,-2.6%,·,·,·,·,·
CC(=O)Nc1cccc(-c2nc(-c3c(C)noc3C)cc3c2cc(-c2ccccc2)n3C)c1,-7.2%[176 µM],·,·,·,·,·
CNC(=O)N1CCC(C2CCN(C(=O)CCc3ccccc3)C2)CC1 (configuration not stated),35.7%,·,·,·,·,·
O=C(CN1CCCC1)N1CC[C@@H](c2ccc3ccccc3c2)[C@H](O)C1,46.8%,·,·,·,·,·
OC(c1ccc(F)cc1)c1nc(/C=C/c2ccccc2)cs1 (configuration not stated),-13.5%,?,?,8.2,?,-23.7%
CN(c1cc(Cl)c2c(c1)OCO2)c1cc2c(c3c1ccn3C)C1CCC2C1 (configuration not stated),?,?,9.7%,51.8,5.4%,20.6µM*
Cc1ccc(CN2CCC(CNc3ncnc4onc(-c5ccc(Cl)cc5)c34)CC2)cc1,3.9%,18.4µM*,·,·,·,16.4µM*
CSc1cc(-c2ccccc2)n(C)c(=O)c1C#N,-2.8%,19.0%,-2.0%,-2.4,-20.3%,?
COc1ccccc1-c1c(C)oc2c(CN3CCCCC3C)c(O)ccc2c1=O (configuration not stated),0.0%,2.6%,9.8%,17.1,8.8%,12.8%
c1ccc(Nc2ncncc2-c2ccoc2)cc1,17.8µM*,?,·,·,·,-27.1%
COc1ccc(CNCc2ccc3c(c2)OCO3)cc1Br,?,?,-1.7%,-23.1,2.0%,16.4µM*
Cc1[nH]c2ccccc2c1CC(=O)Nc1ccc(Nc2cccnc2)c(-c2cc(C(F)(F)F)cc(C(F)(F)F)c2)c1,-18.5%,·,·,·,·,·
COc1cccc(/C=C2\Sc3ccc(C(=O)NCc4cccnc4)cc3N(C)C2=O)c1,?,?,-29.1%,-81.8*,-8.9%,?
CC(=O)C1=C(O)C(=O)N(CCc2c[nH]c3ccccc23)C1c1ccc(O)cc1 (configuration not stated),8.91µM*,18.2%,-0.5%,44.3,-0.3%,-5.9%
COc1cccc(NC(=O)CCCN2C(=O)C3CC=CCC3C2=O)c1 (configuration not stated),9.2%,-1.8%,10.3µM*,1.6,?,4.5%
Nc1cccc(-n2nnnc2CN2CCOCC2)c1,-14.5%,?,16.1%,-18.0,17.1%,16.4µM*
Cc1ccc(C(C)(C)C)cc1S(=O)(=O)N1CC(=O)Nc2ccccc21,?,-5.1%,-10.6%,-99.7*,?,?
CC(=O)N1CCCc2ccc(NC(=O)c3ccc(OC(C)C)cc3)cc21,-5.0%,?,·,·,·,16.4µM*
COc1ccc(-n2c(SCC(=O)Nc3ccc(C(N)=O)cc3)nc3ccccc3c2=O)cc1OC,0.0%,-11.7%,-15.0%,?,?,-25.4%
Cc1ccc(C)c(Oc2coc3cc(OC(=O)c4cccs4)ccc3c2=O)c1,0.0%,29.1µM*,17.9%,29.5,0.8%,?
Fc1ccc(F)c(NC(=S)NCCc2ccccc2)c1,-29.1%,16.4µM*,-17.8%,-65.7*,?,16.4µM*
SMILES,ALOX12 inh,DT40 TDP1 CPT,HT1080 IDH1KD tx,IL-1B inflam inh,HT1080NT lethal,DT40 TDP1 no CPT
CNC[C@H](O)c1ccc(O)c(O)c1,1.4µM*!,8.41µM*!,-1.3%,?,14.9%,11.9µM*!
O=C(CCN1CCCCCC1)c1ccccc1,0.0%[57.4 µM],3.26µM*,2.6%,-3.5,12.5%,3.66µM*
CCc1cccc(NS(=O)(=O)c2ccc3c(c2)N(C)CCO3)c1,-11.4%,13µM*,?,0.0,-15.6%,?
O=C(CCNc1ccc(Cl)cc1)c1cccs1,-10.1%,25.9µM*,-5.8%,?,-0.4%,14.6µM*
Cc1sc2ncnc(SCc3ccco3)c2c1C,-3.4%,?,-6.0%,9.6,-0.1%,?
CSc1ccccc1C(=O)C1CCCN(Cc2c(C)n(C)n(-c3ccccc3)c2=O)C1 (configuration not stated),-2.3%,?,-3.3%,-4.0,-5.5%,29.1µM*
C[C@H]1CN([C@@H](C)CO)C(=O)CCCn2nncc2CO[C@H]1CN(C)S(=O)(=O)c1ccc(Oc2ccccc2)cc1,5.6%,18.4µM*,-4.2%,20.5,1.7%,11.6µM*
COc1ccc(CN2CCC(C(=O)NC(C)c3cccc4ccccc34)CC2)cc1 (configuration not stated),·,?,-14.2%,-21.4,-16.3%,?
CCCCCCCCOc1ccc(/C=C/C(=O)O)cc1,59.1%,·,·,·,·,·
CC(=O)Nc1sc2c(c1CN1CCN(c3ccc(F)cc3)CC1)CCCC2,?,?,-28.0%,-10.1,-21.0%,14.6µM*
Cc1ccc(Cn2ncc3c(N4CCN(c5ccc(C)cc5)CC4)ncnc32)cc1,-14.1%,-25.2%,-15.1%,35.4,6.5%,?
O=C1CN(C(=O)c2ccccc2)c2ccccc2N1,2.0%,-1.5%,4.6%,-7.0,5.6%,-1.8%
CCOc1ccc(CNCc2c(C(=O)O)n(Cc3ccccc3F)c3cc(OC)ccc23)cc1,-2.1%,18.4µM*,·,·,·,5.8µM*
O=[N+]([O-])c1ccc(CSc2ncnc3ccccc23)cc1,?,?,-26.3%,-72.9*,-1.8%,?
